What all share (assay): DAPPL (digital affinity profiling via proximity ligation, sequencing); 10 mM Tris-HCl pH 7.5, 50 mM NaCl, 1 mM DTT, 4% glycerol, room temperature, 30 min; GST-TFs on glutathione beads, 16-mer random dsDNA library, 0.1% formaldehyde crosslink after washing; high values mean tight binding
Conditions in all cases: protein: recombinant; tags: N-terminal GST; dsDNA, one strand shown

The target of one assay is T1, FLI1 (Homo sapiens, UniProt Q01543 1-452).
T1 sequence: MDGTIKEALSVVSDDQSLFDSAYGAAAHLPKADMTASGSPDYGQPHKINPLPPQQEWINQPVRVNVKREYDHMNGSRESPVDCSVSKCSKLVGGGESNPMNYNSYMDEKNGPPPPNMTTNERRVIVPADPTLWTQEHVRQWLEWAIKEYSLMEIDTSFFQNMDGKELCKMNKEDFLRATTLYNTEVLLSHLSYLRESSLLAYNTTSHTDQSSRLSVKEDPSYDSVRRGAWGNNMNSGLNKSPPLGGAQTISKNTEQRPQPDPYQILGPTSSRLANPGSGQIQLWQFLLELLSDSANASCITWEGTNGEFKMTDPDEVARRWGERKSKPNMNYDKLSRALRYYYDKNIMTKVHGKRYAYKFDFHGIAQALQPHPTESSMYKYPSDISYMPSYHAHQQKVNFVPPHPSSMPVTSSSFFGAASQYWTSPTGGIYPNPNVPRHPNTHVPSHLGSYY
Put shortly:
(§1)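 Binding signal is each hexamer's read frequency for a factor divided by its frequency in the tag-only sample. The factors were GST-fused human transcription factors from yeast, captured on glutathione beads, DNA-barcoded and pooled with that sample. Pools were incubated with 200 nmole of a random double-stranded 16-mer DNA library in Tris/NaCl/DTT/glycerol buffer at room temperature for 30 min, then washed, crosslinked with 0.1% formaldehyde, proximity-ligated with BsaI/T4 ligase (1 h, 37 °C), PCR-amplified and sequenced on an Illumina NextSeq500.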

Another assay deals with T2, ELK1 (Homo sapiens, UniProt P19419 1-428).
T2 sequence: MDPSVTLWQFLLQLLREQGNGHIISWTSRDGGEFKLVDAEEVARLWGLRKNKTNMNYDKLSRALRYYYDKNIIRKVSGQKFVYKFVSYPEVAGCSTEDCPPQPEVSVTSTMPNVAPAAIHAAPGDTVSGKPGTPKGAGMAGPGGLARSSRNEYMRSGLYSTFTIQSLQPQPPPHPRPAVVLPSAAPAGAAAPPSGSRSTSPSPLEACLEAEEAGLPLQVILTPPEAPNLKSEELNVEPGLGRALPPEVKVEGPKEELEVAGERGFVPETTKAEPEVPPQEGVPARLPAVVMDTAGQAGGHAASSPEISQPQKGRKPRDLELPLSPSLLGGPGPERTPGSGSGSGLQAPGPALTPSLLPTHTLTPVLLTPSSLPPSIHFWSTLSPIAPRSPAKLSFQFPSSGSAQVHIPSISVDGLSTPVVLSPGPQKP
Put shortly:
as §1

The target in another assay is T3, GABPA (Homo sapiens, UniProt Q06546 1-454).
T3 sequence: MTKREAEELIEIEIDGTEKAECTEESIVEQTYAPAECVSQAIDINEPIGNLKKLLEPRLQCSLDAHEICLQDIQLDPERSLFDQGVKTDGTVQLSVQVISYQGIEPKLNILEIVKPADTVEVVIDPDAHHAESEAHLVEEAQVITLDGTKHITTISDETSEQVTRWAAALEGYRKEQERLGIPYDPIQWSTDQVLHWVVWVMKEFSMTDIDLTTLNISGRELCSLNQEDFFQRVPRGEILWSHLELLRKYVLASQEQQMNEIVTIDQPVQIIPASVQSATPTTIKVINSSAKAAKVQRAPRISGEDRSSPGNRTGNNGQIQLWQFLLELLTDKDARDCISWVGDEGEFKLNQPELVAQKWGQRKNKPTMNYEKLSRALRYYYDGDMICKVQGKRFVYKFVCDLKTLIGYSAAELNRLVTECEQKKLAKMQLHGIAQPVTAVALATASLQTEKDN
The procedure, abridged:
as §1

In another assay the target is T4, ERG (Homo sapiens, UniProt P11308 1-479).
T4 sequence: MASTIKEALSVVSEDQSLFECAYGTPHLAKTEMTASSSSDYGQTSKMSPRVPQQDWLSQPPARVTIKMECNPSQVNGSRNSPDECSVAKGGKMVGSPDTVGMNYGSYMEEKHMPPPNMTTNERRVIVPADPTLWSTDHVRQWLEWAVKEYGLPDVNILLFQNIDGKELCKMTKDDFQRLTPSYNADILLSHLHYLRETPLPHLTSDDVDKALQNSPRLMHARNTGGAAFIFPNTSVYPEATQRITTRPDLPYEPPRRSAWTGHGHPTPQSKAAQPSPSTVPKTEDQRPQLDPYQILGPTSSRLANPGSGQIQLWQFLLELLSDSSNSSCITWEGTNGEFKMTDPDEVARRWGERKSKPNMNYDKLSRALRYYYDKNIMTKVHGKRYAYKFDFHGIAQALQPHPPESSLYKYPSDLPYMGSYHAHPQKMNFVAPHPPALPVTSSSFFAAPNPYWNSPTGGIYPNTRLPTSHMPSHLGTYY
The procedure, abridged:
as §1

Another assay has as its target ELF1 (Homo sapiens, UniProt P32519 1-619). The procedure, abridged:
as §1

A further assay has as its target T5, EHF (Homo sapiens, UniProt Q9NZC4 1-300).
T5 sequence: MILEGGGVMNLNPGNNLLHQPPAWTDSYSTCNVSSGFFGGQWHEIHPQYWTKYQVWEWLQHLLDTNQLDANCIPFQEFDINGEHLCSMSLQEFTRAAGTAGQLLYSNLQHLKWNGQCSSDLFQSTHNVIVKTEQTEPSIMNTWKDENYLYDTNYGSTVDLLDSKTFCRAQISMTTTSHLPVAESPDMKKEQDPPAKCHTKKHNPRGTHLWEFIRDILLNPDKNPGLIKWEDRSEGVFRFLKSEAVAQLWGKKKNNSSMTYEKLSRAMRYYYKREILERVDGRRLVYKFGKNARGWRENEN
Put shortly:
as §1

A further assay addresses SPI1 (Homo sapiens, UniProt P17947 1-270). The procedure, abridged: as §1
Another assay deals with SPIB (Homo sapiens, UniProt Q01892 1-262). Put shortly: as §1
In the next assay the target is T6, ELK3 (Homo sapiens, UniProt P41970 1-407).
T6 sequence: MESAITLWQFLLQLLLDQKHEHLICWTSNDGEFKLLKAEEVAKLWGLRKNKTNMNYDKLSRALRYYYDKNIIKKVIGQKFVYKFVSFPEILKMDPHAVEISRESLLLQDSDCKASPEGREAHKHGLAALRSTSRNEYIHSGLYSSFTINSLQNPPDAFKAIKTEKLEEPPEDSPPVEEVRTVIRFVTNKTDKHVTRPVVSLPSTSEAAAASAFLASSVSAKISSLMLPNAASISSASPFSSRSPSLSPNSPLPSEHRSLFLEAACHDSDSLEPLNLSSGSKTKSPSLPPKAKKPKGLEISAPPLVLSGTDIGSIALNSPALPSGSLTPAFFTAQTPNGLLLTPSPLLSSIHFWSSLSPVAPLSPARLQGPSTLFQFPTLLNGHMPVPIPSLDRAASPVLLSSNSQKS
The procedure, abridged: as §1

Chain of ELF1 (P32519 whole entry): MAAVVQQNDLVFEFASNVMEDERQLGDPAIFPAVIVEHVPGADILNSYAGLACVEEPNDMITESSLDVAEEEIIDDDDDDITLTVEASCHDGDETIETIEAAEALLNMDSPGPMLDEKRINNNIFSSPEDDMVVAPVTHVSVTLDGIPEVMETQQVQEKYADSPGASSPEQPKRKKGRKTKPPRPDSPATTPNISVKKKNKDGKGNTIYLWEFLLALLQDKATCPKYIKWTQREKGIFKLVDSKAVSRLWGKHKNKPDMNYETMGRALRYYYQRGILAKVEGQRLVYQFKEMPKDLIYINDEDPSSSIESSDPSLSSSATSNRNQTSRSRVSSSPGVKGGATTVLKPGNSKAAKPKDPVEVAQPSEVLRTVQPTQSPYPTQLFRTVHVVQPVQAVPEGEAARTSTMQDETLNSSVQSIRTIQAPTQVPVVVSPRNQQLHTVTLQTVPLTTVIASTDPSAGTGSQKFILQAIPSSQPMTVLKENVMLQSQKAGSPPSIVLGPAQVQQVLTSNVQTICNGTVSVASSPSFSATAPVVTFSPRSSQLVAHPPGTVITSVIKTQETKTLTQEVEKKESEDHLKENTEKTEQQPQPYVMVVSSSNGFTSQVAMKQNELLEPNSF
Chain of SPIB (Q01892 whole entry): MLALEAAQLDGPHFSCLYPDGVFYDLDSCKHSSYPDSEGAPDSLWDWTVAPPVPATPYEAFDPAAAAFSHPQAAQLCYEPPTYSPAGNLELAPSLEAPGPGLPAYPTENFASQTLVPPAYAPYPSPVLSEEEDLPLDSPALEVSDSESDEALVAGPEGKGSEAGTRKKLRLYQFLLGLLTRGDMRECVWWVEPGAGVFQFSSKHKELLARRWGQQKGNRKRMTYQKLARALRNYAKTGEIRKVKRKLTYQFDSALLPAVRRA

Regarding ATGACA, the binding signal in the assay with FLI1 is 1.34 fold enrichment (6-mer frequency, TF over GST control); in the assay with ELK1, 1.32 fold enrichment (6-mer frequency, TF over GST control); in the assay with GABPA, 1.45 fold enrichment (6-mer frequency, TF over GST control); with ERG it was 1.32 fold enrichment (6-mer frequency, TF over GST control); in the assay with ELF1, 1.39 fold enrichment (6-mer frequency, TF over GST control); in the assay with EHF it was 1.32 fold enrichment (6-mer frequency, TF over GST control). Also, the binding signal was 1.29 fold enrichment (6-mer frequency, TF over GST control) with SPI1; 1.32 fold enrichment (6-mer frequency, TF over GST control) with SPIB; 1.3 fold enrichment (6-mer frequency, TF over GST control) with ELK3.
Regarding CTCTGT, the binding signal in the assay with FLI1 was 1.5 fold enrichment (6-mer frequency, TF over GST control); with ELK1, 1.39 fold enrichment (6-mer frequency, TF over GST control); with GABPA it was 1.33 fold enrichment (6-mer frequency, TF over GST control); with ERG it was 1.29 fold enrichment (6-mer frequency, TF over GST control); with ELF1 it was 1.5 fold enrichment (6-mer frequency, TF over GST control); with EHF it was 1.44 fold enrichment (6-mer frequency, TF over GST control). The binding signal with SPI1 is 1.34 fold enrichment (6-mer frequency, TF over GST control); with SPIB it was 1.36 fold enrichment (6-mer frequency, TF over GST control); with ELK3, 1.19 fold enrichment (6-mer frequency, TF over GST control).
Turning to CCTTTA, the binding signal was 1.36 fold enrichment (6-mer frequency, TF over GST control) in the assay with FLI1; 1.4 fold enrichment (6-mer frequency, TF over GST control) with ELK1; 1.37 fold enrichment (6-mer frequency, TF over GST control) with GABPA; 1.21 fold enrichment (6-mer frequency, TF over GST control) in the assay with ERG; 1.36 fold enrichment (6-mer frequency, TF over GST control) in the assay with ELF1; 1.29 fold enrichment (6-mer frequency, TF over GST control) with EHF. Also, the binding signal with SPI1 was 1.45 fold enrichment (6-mer frequency, TF over GST control); with SPIB it was 1.3 fold enrichment (6-mer frequency, TF over GST control); with ELK3 it was 1.21 fold enrichment (6-mer frequency, TF over GST control).
With TCGCCC, the binding signal in the assay with FLI1 is 1.34 fold enrichment (6-mer frequency, TF over GST control); with ELK1, 1.4 fold enrichment (6-mer frequency, TF over GST control); in the assay with GABPA, 1.3 fold enrichment (6-mer frequency, TF over GST control); with ERG, 1.27 fold enrichment (6-mer frequency, TF over GST control); with ELF1, 1.31 fold enrichment (6-mer frequency, TF over GST control); with EHF it was 1.27 fold enrichment (6-mer frequency, TF over GST control). The binding signal was 1.29 fold enrichment (6-mer frequency, TF over GST control) in the assay with SPI1; 1.25 fold enrichment (6-mer frequency, TF over GST control) with SPIB; 1.27 fold enrichment (6-mer frequency, TF over GST control) with ELK3.
As for GCTCTC, the binding signal with FLI1 is 1.43 fold enrichment (6-mer frequency, TF over GST control); with ELK1 it was 1.5 fold enrichment (6-mer frequency, TF over GST control); with GABPA it was 1.53 fold enrichment (6-mer frequency, TF over GST control); in the assay with ERG it was 1.42 fold enrichment (6-mer frequency, TF over GST control); with ELF1 it was 1.47 fold enrichment (6-mer frequency, TF over GST control); with EHF, 1.34 fold enrichment (6-mer frequency, TF over GST control). In addition, the binding signal with SPI1 was 1.35 fold enrichment (6-mer frequency, TF over GST control); with SPIB it was 1.29 fold enrichment (6-mer frequency, TF over GST control); with ELK3, 1.46 fold enrichment (6-mer frequency, TF over GST control).
TCATCC: the binding signal in the assay with FLI1 was 1.4 fold enrichment (6-mer frequency, TF over GST control); with ELK1, 1.38 fold enrichment (6-mer frequency, TF over GST control); in the assay with GABPA, 1.39 fold enrichment (6-mer frequency, TF over GST control); with ERG it was 1.36 fold enrichment (6-mer frequency, TF over GST control); in the assay with ELF1 it was 1.41 fold enrichment (6-mer frequency, TF over GST control); in the assay with EHF, 1.38 fold enrichment (6-mer frequency, TF over GST control). The binding signal in the assay with SPI1 is 1.34 fold enrichment (6-mer frequency, TF over GST control); with SPIB, 1.34 fold enrichment (6-mer frequency, TF over GST control); with ELK3, 1.43 fold enrichment (6-mer frequency, TF over GST control).
With CTCAAG, the binding signal is 1.29 fold enrichment (6-mer frequency, TF over GST control) in the assay with FLI1; 1.17 fold enrichment (6-mer frequency, TF over GST control) with ELK1; 1.14 fold enrichment (6-mer frequency, TF over GST control) in the assay with GABPA; 1.18 fold enrichment (6-mer frequency, TF over GST control) with ERG; 1.18 fold enrichment (6-mer frequency, TF over GST control) with ELF1; 1.21 fold enrichment (6-mer frequency, TF over GST control) with EHF. The binding signal with SPI1 was 1.22 fold enrichment (6-mer frequency, TF over GST control); with SPIB it was 1.2 fold enrichment (6-mer frequency, TF over GST control); with ELK3, 1.32 fold enrichment (6-mer frequency, TF over GST control).
